According to paper PMC11006913:
Substitutions are numbered along the chain they refer to.

Legend:
Experiment in all cases: PBM; 200 nM protein, PBS
Conditions in all cases: dsDNA, one strand shown
[1] = molecular target: HOXB9 (Homo sapiens, UniProt P17482 171-250, T197M)
[2] = molecular target: T1, PAX4 (Homo sapiens, UniProt O43316 9-242, R200K)
T1 sequence: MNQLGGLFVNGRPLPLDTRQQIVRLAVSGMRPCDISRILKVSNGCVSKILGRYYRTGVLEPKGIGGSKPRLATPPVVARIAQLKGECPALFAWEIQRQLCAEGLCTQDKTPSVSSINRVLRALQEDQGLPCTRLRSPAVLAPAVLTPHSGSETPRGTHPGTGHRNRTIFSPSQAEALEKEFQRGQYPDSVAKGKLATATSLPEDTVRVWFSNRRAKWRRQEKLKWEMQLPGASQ

[3] = molecular target: T2, PAX4 (Homo sapiens, UniProt O43316 9-242)
T2 sequence: T1 sequence with K192R

[4] = molecular target: HOXB9 (Homo sapiens, UniProt P17482 171-250)
HOXB9 (Homo sapiens, UniProt P17482 171-250), sequence (P17482 171-250): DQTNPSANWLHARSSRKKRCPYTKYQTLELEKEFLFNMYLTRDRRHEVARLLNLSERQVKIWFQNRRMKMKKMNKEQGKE

[5] = molecular target: MSX2 (Homo sapiens, UniProt P35548 130-214, R199I)
MSX2 (Homo sapiens, UniProt P35548 130-214, R199I), sequence (P35548 130-214 R199I): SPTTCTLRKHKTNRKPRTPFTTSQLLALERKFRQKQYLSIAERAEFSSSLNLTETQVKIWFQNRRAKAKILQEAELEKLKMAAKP

[6] = molecular target: T3, PAX4 (Homo sapiens, UniProt O43316 9-242, R200Q)
T3 sequence: T1 sequence with K192Q

[7] = molecular target: T4, PAX4 (Homo sapiens, UniProt O43316 9-242, F177V)
T4 sequence: T1 sequence with F169V, K192R

[8] = molecular target: MSX2 (Homo sapiens, UniProt P35548 130-214)
MSX2 (Homo sapiens, UniProt P35548 130-214), sequence (P35548 130-214): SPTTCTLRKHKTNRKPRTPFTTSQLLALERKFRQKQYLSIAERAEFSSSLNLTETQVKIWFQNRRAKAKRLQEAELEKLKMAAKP

[9] = molecular target: T5, PAX4 (Homo sapiens, UniProt O43316 9-242, F177Y)
T5 sequence: T1 sequence with F169Y, K192R

[10] = molecular target: PROP1 (Homo sapiens, UniProt O75360 56-141)
PROP1 (Homo sapiens, UniProt O75360 56-141), sequence (O75360 56-141): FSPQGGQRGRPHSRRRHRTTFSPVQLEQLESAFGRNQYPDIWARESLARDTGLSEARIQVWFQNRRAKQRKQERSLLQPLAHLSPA

[11] = molecular target: PROP1 (Homo sapiens, UniProt O75360 56-141, R99H)
PROP1 (Homo sapiens, UniProt O75360 56-141, R99H), sequence (O75360 56-141 R99H): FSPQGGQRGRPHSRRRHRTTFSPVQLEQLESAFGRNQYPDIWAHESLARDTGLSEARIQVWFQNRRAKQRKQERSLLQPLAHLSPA

[12] = molecular target: HOXB9 (Homo sapiens, UniProt P17482 171-250, R186Q)
HOXB9 (Homo sapiens, UniProt P17482 171-250, R186Q), sequence (P17482 171-250 R186Q): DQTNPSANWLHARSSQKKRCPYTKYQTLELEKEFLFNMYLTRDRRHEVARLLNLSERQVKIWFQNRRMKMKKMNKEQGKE

[13] = molecular target: PROP1 (Homo sapiens, UniProt O75360 56-141, F88S)
PROP1 (Homo sapiens, UniProt O75360 56-141, F88S), sequence (O75360 56-141 F88S): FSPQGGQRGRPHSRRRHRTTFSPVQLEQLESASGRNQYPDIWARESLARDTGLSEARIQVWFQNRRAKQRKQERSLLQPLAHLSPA

[14] = molecular target: MSX2 (Homo sapiens, UniProt P35548 130-214, F161Y)
MSX2 (Homo sapiens, UniProt P35548 130-214, F161Y), sequence (P35548 130-214 F161Y): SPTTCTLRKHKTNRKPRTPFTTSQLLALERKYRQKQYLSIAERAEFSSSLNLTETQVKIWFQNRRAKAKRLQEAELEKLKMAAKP

[15] = molecular target: T6, PAX4 (Homo sapiens, UniProt O43316 9-242, R227W)
T6 sequence: T1 sequence with K192R, R219W

[16] = molecular target: HOXB6 (Homo sapiens, UniProt P17509 132-218, K202E)
HOXB6, sequence (P17509 132-218 K202E): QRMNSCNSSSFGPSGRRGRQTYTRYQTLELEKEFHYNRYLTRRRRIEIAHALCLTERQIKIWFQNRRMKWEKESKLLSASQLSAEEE

[17] = molecular target: HOXC9 (Homo sapiens, UniProt P31274 178-260, K195R)
HOXC9 (Homo sapiens, UniProt P31274 178-260, K195R), sequence (P31274 178-260 K195R): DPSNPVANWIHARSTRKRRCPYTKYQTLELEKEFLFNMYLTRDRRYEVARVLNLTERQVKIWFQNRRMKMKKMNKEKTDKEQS

[18] = molecular target: HOXC9 (Homo sapiens, UniProt P31274 178-260)
HOXC9 (Homo sapiens, UniProt P31274 178-260), sequence (P31274 178-260): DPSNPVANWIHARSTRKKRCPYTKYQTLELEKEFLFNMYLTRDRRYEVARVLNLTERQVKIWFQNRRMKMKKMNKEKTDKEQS

[19] = molecular target: HOXC9 (Homo sapiens, UniProt P31274 178-260, R193K)
HOXC9 (Homo sapiens, UniProt P31274 178-260, R193K), sequence (P31274 178-260 R193K): as the sequence (P31274 178-260) above, with R16K counted along it

[20] = molecular target: HOXC9 (Homo sapiens, UniProt P31274 178-260, R222W)
HOXC9 (Homo sapiens, UniProt P31274 178-260, R222W), sequence (P31274 178-260 R222W): as the sequence (P31274 178-260) above, with R45W counted along it

HOXB9 (Homo sapiens, UniProt P17482 171-250, T197M), sequence (P17482 171-250 T197M): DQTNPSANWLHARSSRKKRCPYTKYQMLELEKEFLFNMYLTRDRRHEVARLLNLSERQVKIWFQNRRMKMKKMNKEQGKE

GCTCTCCC
binding signal [1]: 8.34 upbm affinity estimate (log intensity, higher = more binding, comparable within an allelic series)
binding signal [2]: 9.21 upbm affinity estimate (log intensity, higher = more binding, comparable within an allelic series)
binding signal [3]: 9.22 upbm affinity estimate (log intensity, higher = more binding, comparable within an allelic series)
binding signal [4]: 8.35 upbm affinity estimate (log intensity, higher = more binding, comparable within an allelic series)
binding signal [5]: 9.54 upbm affinity estimate (log intensity, higher = more binding, comparable within an allelic series)
binding signal [6]: 9.3 upbm affinity estimate (log intensity, higher = more binding, comparable within an allelic series)
binding signal [7]: 9.23 upbm affinity estimate (log intensity, higher = more binding, comparable within an allelic series)
binding signal [8]: 9.45 upbm affinity estimate (log intensity, higher = more binding, comparable within an allelic series)
binding signal [9]: 9.16 upbm affinity estimate (log intensity, higher = more binding, comparable within an allelic series)
binding signal [10]: 6.88 upbm affinity estimate (log intensity, higher = more binding, comparable within an allelic series)
binding signal [11]: 6.87 upbm affinity estimate (log intensity, higher = more binding, comparable within an allelic series)
binding signal [12]: 8.35 upbm affinity estimate (log intensity, higher = more binding, comparable within an allelic series)
binding signal [13]: 6.53 upbm affinity estimate (log intensity, higher = more binding, comparable within an allelic series)
binding signal [14]: 9.57 upbm affinity estimate (log intensity, higher = more binding, comparable within an allelic series)
binding signal [15]: 9.27 upbm affinity estimate (log intensity, higher = more binding, comparable within an allelic series)

ATTAATAC
binding signal [1]: 10.1 upbm affinity estimate (log intensity, higher = more binding, comparable within an allelic series)
binding signal [2]: 11.8 upbm affinity estimate (log intensity, higher = more binding, comparable within an allelic series)
binding signal [3]: 12.2 upbm affinity estimate (log intensity, higher = more binding, comparable within an allelic series)
binding signal [16]: 10.1 upbm affinity estimate (log intensity, higher = more binding, comparable within an allelic series)
binding signal [6]: 11.8 upbm affinity estimate (log intensity, higher = more binding, comparable within an allelic series)
binding signal [7]: 10.6 upbm affinity estimate (log intensity, higher = more binding, comparable within an allelic series)
binding signal [9]: 11.1 upbm affinity estimate (log intensity, higher = more binding, comparable within an allelic series)
binding signal [15]: 11.1 upbm affinity estimate (log intensity, higher = more binding, comparable within an allelic series)

ATAAAATG
binding signal [1]: 9.81 upbm affinity estimate (log intensity, higher = more binding, comparable within an allelic series)
binding signal [17]: 12.5 upbm affinity estimate (log intensity, higher = more binding, comparable within an allelic series)
binding signal [4]: 11.7 upbm affinity estimate (log intensity, higher = more binding, comparable within an allelic series)
binding signal [18]: 12.6 upbm affinity estimate (log intensity, higher = more binding, comparable within an allelic series)
binding signal [19]: 12.6 upbm affinity estimate (log intensity, higher = more binding, comparable within an allelic series)
binding signal [12]: 11.6 upbm affinity estimate (log intensity, higher = more binding, comparable within an allelic series)
binding signal [20]: 11 upbm affinity estimate (log intensity, higher = more binding, comparable within an allelic series)
